High-throughput results (PubChem)
Cycloheximide cs = affects cycloheximide protein synthesis inhibition readout, counter-screen; cell reporter, cycloheximide protein synthesis inhibition counterscreen; max response, %; 300,000 tested, 12% active; AID 2314; in the data active = max response mostly above about 13%, no sharp cut-off; inactive = mostly below about 14%; also: read at 38.3 µM for the half of the compounds with a filed dose
NS1 function inh = influenza NS1 inhibition; 270,000 tested, 0.4% active; Potency, µM (titrated, usually from 46.1 µM); calls by dose curve; also: actives are rising curves; nearly all actives have a fitted effect of over 50% in size
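Growth recovery, yeast-based: influenza A NS1 expressed in S. cerevisiae causes slow growth, and suppressors are detected by OD600. The parent strain without NS1 is used as positive control.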
Shiga toxin inh = Shiga toxin inhibition | Vero cells, Shiga toxin protein synthesis inhibition reporter | 290,000 tested, 9.2% active | inhibition, % at 38.7 µM | AID 2315; in the data active = inhibition mostly above about 28%, no sharp cut-off; inactive = mostly below about 43%
Pf growth 96h = P. falciparum growth inhibition at 96 hour, primary screen for plastid delayed-death inhibitors; P. falciparum luciferase reporter growth, 96 h; Potency, µM (doses to about 28.7 µM), usual class: inhibitors; 320,000 tested, 6.9% active; AID 504834
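Luminescence readout: decreased luciferase signal marks inhibited growth of reporter-expressing P. falciparum in infected red cells (2% hematocrit, 0.05% parasitemia final), exposed to compound two generations (96 h, 37 C, 5% CO2).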
Pf growth 48h = P. falciparum growth inhibition at 48 hours (one generation); P. falciparum luciferase growth in erythrocytes, 48 h; 310,000 tested, 5.9% active; Potency, µM (highest dose often 28.7 µM), usual class: inhibitors
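Read-out is firefly luciferase luminescence from an integrated reporter in P. falciparum, so falling signal marks reduced parasite growth. Infected erythrocytes were at 2% hematocrit and 0.1% parasitemia (final) in Albumax-supplemented RPMI 1640.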
Of the large screens only hits and unclear results are named; the others gave an inactive call. This is a sample that favours compounds with a hit; in the whole collection about 21% have one here. Unless noted, calls follow the shape of the dose curve; as a rule, active = well fitted inhibition curve with a large enough effect; inconclusive = small, poorly fitted or top-dose-only effect, or another doubt; inactive = no such curve, though single readings can be large or run the other way.

O=C(Nc1ccccc1)Nc1ccc(Cl)c([N+](=O)[O-])c1	Cycloheximide cs 37, Shiga toxin inh 81, Pf growth 48h inconclusive
COC(=O)c1cc(Cl)c(NC(=O)c2ccc(F)cc2)cc1OC	Pf growth 96h 9.3µM
Cc1ccc(NC(=O)CCN2CC(C)OC(C)C2)cc1C (stereo not given)	none
O=C(N/N=C/c1ccco1)c1ccc2nc[nH]c2c1	none
CCCCCn1c(SCC#N)nc2cc(C(=O)NC3CCCCC3)ccc2c1=O	none (no result: Cycloheximide cs, Shiga toxin inh, Pf growth 96h, Pf growth 48h)
COc1ccc(N2C(=O)NC(NC(=O)C(C)(C)C)(C(F)(F)F)C2=O)cc1 (stereo not given)	none
CC(C)C1Nc2ccc(C(=O)NCCCN3CCOCC3)cc2NC1=O (stereo not given)	none
CCOc1ccc2nc(SCc3ccc(C(=O)OC)o3)[nH]c2c1	Cycloheximide cs 27.9, Shiga toxin inh 43.9
Cc1[nH]n(-c2ccccc2)c(=O)c1C=Nc1ccc2[nH]c(=O)[nH]c2c1	none
Cc1ccc(S(=O)(=O)Cn2nnnc2CN2CCCC3(CCCCC3)C2)cc1	Pf growth 48h 13µM (no result: Pf growth 96h)
CC1=C(C(=O)Nc2ccccc2C(=O)N2CCC(C)CC2)SCCO1	Pf growth 48h 13.1µM
Cc1cnc(C(=O)OC(C)C(=O)c2c(C)[nH]c3ccccc23)cn1 (stereo not given)	Pf growth 48h inconclusive (no result: Cycloheximide cs, NS1 function inh, Shiga toxin inh)
COc1ccccc1OCC(=O)Nc1ccc2c(c1)OCCO2	Cycloheximide cs 30, Shiga toxin inh 78
Cc1ccc(S(=O)(=O)N2CCN(C(=O)c3cc(C4CC4)nc4c3cnn4C(C)C)CC2)cc1	Pf growth 96h 2.6µM, Pf growth 48h 13µM (no result: Cycloheximide cs, NS1 function inh, Shiga toxin inh)
CN(CC(=O)Nc1cccc(F)c1)C(=O)CSc1nc2ccccc2s1	none (no result: Cycloheximide cs, NS1 function inh, Shiga toxin inh)
C=CC(=O)c1ccc(CCCCCC)cc1	none (no result: NS1 function inh, Pf growth 96h, Pf growth 48h)
CC(C)(C)CC(=O)Nc1cc2c3c(c1)CCC(=O)N3CCC2	none
Cc1ccc(CNC(=O)CN(c2ccc(Cl)cc2)S(C)(=O)=O)cc1	Cycloheximide cs 12.1, Pf growth 96h inconclusive (no result: Shiga toxin inh)
COc1ccc(NC(=S)N2CCCC2c2ccc(OC)c(OC)c2)cc1 (stereo not given)	none (no result: NS1 function inh)
S=C(NCCC(c1ccccc1)c1ccccc1)Nc1cccc(Cl)c1	none
CCc1ccc(NC(=O)c2cccc(NC3=NC4CS(=O)(=O)CC4S3)c2)cc1 (stereo not given)	none
CCOC(=O)C1(CCOC)CCN(Cc2nc(C(C)C)cs2)CC1	Cycloheximide cs 29.5, Shiga toxin inh 68.3
CC1S/C(=N/N=C2CCC(C(C)(C)C)CC2)NC1=O (stereo not given)	Cycloheximide cs 26
CCc1ccc(OCC(=O)N2CCN=C2c2ccccc2)cc1	none (no result: Pf growth 48h)
Fc1ccc(-c2csc3[n+]2CCS3)cc1	Pf growth 96h 4.1µM, Pf growth 48h 10µM
CSc1nc(NCCCO)c2c3c(sc2n1)CN(C)CC3	Pf growth 96h 5.2µM, Pf growth 48h inconclusive
CCOC(=O)c1ccc(Nc2nc(C)cc(C)n2)cc1	none
COc1ccc(CCN2C(=O)CSC2=Nc2ccc(C)cc2C)cc1OC	Pf growth 96h inconclusive, Pf growth 48h 2.6µM
O=C(NCc1ccccn1)c1nc(Cn2ccc([N+](=O)[O-])n2)no1	none
CCCc1noc2c1/C(=N\O)CC(CC(C)SCC)C2 (stereo not given)	Cycloheximide cs 33, Shiga toxin inh 19, Pf growth 48h inconclusive
O=Cc1cn[nH]c1-c1ccccc1	none
CN(c1ccccc1C(=O)Nc1cccc(Cl)c1Cl)S(C)(=O)=O	none (no result: Pf growth 48h)
COc1ccc(CNC(=O)C/C(C)=N/NC(=O)C23CC4CC(CC(C4)C2)C3)cc1	Cycloheximide cs 29, Shiga toxin inh 53
COCCOc1cc2ncnc(N3CCC(C(=O)O)CC3)c2cc1OCCOC	none
CCC1CCCCN1CC(O)Cn1c2ccccc2n2c(=O)cc(C)c(C#N)c12 (stereo not given)	Pf growth 96h 4.65µM, Pf growth 48h inconclusive
O=C(CCNS(=O)(=O)c1ccccc1F)N1CCN(C(c2ccccc2)c2ccccc2)CC1	Pf growth 96h inconclusive, Pf growth 48h 13.1µM (no result: Cycloheximide cs, NS1 function inh, Shiga toxin inh)
Cn1c(=O)c2c(nc(CN3CCN(C(=O)c4ccco4)CC3)n2CCc2ccccc2)n(C)c1=O	Pf growth 48h inconclusive
Cc1ccc(S(=O)(=O)Nc2cccc(CP(=O)(c3ccccc3)c3ccccc3)c2)cc1	Pf growth 96h 9.3µM, Pf growth 48h 3.3µM
Fc1cccc(Cn2ccc(-c3ccc4c(c3)OCO4)n2)c1	Cycloheximide cs 56.7, Shiga toxin inh 99.4
COC(=O)C1=C(C)N(Cc2ccco2)C(=O)N[C@H]1c1ccc(Br)cc1	Pf growth 96h inconclusive, Pf growth 48h inconclusive
